From PubChem BioAssay
Calls of active or inactive are those of the source. Unless noted, no rule for the calls is given here.

What was measured:
[1] = HepG2 liver cancer cell viability effects, profiling panel, resazurin fluorescence, 24 h, PK04 Diversity Set (AID 1172); settings: higher = more signal
[2] = basal S. cerevisiae growth modulation, no modifier, primary screen, OD600, strain BY4716, 24 h, basal condition (AID 1173); settings: OD600, 24 h, higher = more signal, called active from +8 up or from −8 down
[3] = MM1S myeloma cell viability, profiling panel, resazurin fluorescence, basal, 24 h, PK04 Diversity Set (AID 1174); settings: higher = more signal, called active from +8 up or from −8 down;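 also: MM1S multiple myeloma cell line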
[4] = target: Dihydroorotate dehydrogenase (quinone), mitochondrial (Plasmodium falciparum (isolate 3D7)) (UniProt Q08210); assay: PfDHODH enzyme inhibitors, primary screen, biochemical, C-terminal His tag, absorbance 600 nm (AID 1175); settings: DCIP absorbance 600 nm, higher = more signal, called active from +8 up or from −8 down;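 also: recombinant parasite enzyme with a five histidine tag at its C terminus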
Chain of Dihydroorotate dehydrogenase (quinone), mitochondrial (Plasmodium falciparum (isolate 3D7)) (Q08210 whole entry, looked up): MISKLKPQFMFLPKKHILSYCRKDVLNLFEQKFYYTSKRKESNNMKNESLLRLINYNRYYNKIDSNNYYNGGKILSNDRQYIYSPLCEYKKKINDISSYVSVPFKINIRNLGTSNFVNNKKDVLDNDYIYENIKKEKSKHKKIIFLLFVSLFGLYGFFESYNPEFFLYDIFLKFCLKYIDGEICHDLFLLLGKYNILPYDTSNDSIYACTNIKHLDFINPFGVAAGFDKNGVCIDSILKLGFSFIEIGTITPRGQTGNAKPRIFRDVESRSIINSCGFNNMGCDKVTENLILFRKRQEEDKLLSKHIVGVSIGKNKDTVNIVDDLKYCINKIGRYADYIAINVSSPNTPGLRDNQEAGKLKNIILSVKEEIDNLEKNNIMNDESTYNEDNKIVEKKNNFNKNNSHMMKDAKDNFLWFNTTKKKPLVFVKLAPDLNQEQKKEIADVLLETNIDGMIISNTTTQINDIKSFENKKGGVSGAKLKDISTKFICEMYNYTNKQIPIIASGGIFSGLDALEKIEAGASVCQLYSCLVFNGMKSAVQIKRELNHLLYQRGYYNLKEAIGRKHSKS

[5] = P. aeruginosa biofilm formation inhibitors, primary screen, strain PAO1, LB-PBS medium, absorbance 600 nm (AID 1176); settings: P. aeruginosa PAO1 growth/biofilm, A600, 12 h; higher = more signal
[6] = S. cerevisiae RM11-1a growth modifiers, primary screen, strain RM11-1a, OD600, basal, 24 h (AID 1177); settings: OD600, 24 h, higher = more signal, called active from +8 up or from −8 down;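 also: cultures grown under basal conditions with no added stressor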
[7] = E. coli acrAB mutant growth effects, primary screen, E. coli filamentation inducers, strain DRC39, OD650, 24 h (AID 1178); settings: higher = more signal, called active from +8 up or from −8 down;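 also: growth measured as culture turbidity by optical density at 650 nm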
[8] = E. coli acrAB mutant growth effects, primary screen, E. coli filamentation inducers, strain DRC39, OD650, 48 h (AID 1179);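 also: screen aims at cell division blockers that make cells filament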; settings: E. coli DRC39 delta-acrAB growth, higher = more signal, called active from +8 up or from −8 down
[9] = RPMI8226 myeloma cell viability, profiling panel, resazurin fluorescence, basal, 24 h, PK04 Diversity Set (AID 1180); settings: higher = more signal;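 also: RPMI8826 multiple myeloma cell line at 5000 cells per well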
[10] = target: E3 ubiquitin-protein ligase XIAP (Homo sapiens) (UniProt P98170); assay: XIAP binders, primary screen, biophysical, small-molecule microarray, fluorescence 635 nm (AID 1181); settings: small-molecule microarray binding, higher = more signal;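 also: score merges 667 nm emission and signal to noise over triplicate slides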
Chain of E3 ubiquitin-protein ligase XIAP (Homo sapiens) (P98170 whole entry, looked up): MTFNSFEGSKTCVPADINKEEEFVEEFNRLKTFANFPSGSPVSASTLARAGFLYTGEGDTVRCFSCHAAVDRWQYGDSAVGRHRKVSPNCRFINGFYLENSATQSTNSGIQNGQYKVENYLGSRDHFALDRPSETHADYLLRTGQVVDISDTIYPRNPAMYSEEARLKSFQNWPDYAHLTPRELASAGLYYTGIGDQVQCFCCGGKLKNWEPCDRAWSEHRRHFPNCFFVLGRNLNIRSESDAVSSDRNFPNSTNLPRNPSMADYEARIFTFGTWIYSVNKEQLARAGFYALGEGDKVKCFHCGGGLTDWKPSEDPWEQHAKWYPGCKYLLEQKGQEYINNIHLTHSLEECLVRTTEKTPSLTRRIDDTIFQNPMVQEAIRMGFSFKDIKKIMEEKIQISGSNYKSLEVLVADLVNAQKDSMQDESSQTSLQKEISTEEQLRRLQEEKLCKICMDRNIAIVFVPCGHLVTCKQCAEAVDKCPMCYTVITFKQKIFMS

[11] = system: XIP peptide (Xip251-270) binding; assay: small-molecule binders of XIP peptide, primary screen, biochemical, small-molecule microarray, fluorescence 635/667 nm, 0.1 µg/mL protein (AID 1182); settings: fluorescent protein binding, 635 nm, higher = more signal, called active from +8 up or from −8 down
[12] = system: XIP peptide (Xip251-270); assay: small-molecule binders of XIP peptide, primary screen, biochemical, small-molecule microarray, fluorescence 635/667 nm, 0.5 µg/mL protein (AID 1183); settings: small-molecule microarray binding, fluorescence 635 nm; higher = more signal
[13] = Plasmodium falciparum growth inhibition, primary screen, strain 3D7, DAPI fluorescence, 100 nL (AID 1184);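 also: parasites grown inside human red blood cells in medium with human serum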; settings: P. falciparum 3D7 growth, 3 d, higher = more signal
[14] = target: Homeobox protein Hox-A13 (Mus musculus) (UniProt Q62424); assay: inhibitors of HoxA13-DNA binding, primary screen, biochemical, fluorescence polarization, labeled oligonucleotide (AID 1185); settings: 15 min, higher = more signal, called active from +8 up or from −8 down
Chain of Homeobox protein Hox-A13 (Mus musculus) (Q62424 whole entry, looked up): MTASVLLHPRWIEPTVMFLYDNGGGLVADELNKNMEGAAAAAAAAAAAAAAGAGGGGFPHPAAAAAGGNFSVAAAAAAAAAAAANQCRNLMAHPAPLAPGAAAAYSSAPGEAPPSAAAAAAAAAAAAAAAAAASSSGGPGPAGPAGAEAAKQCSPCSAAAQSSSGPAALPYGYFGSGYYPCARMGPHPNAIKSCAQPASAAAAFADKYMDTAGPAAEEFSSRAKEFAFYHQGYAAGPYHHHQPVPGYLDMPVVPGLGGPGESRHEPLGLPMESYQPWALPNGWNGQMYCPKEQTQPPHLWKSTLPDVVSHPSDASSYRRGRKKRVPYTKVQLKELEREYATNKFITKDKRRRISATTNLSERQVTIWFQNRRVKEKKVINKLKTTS

[15] = inhibitors of hydroxyurea-induced Chk1 phosphorylation, primary screen, imaging, HeLa, phospho-Chk1 antibody, percent positive cells (AID 1186); settings: hydroxyurea-induced phospho-Chk1 immunofluorescence imaging, higher = more signal
[16] = inhibitors of hydroxyurea-induced Chk1 phosphorylation, primary screen, imaging, HeLa, phospho-Chk1 nuclear intensity (AID 1187); settings: hydroxyurea-induced phospho-Chk1 immunofluorescence imaging, higher = more signal

Structure (SMILES)	z-score [1]	z-score [2]	z-score [3]	composite z-score [4]	z-score [5]	z-score [6]	z-score [7]	z-score [8]	z-score [9]	composite z-score [10]	composite z-score [11]	composite z-score [12]	z-score [13]	z-score [14]	z-score [15]	z-score [16]
C=CCC(OC(C)=O)[C@@H]1[C@@H](N(Cc2ccc(-c3ccccc3)cc2)C(=O)c2cccc3ccccc23)c2cc(OCCCO)ccc2N1C(=O)c1ccc(-c2ccccc2)cc1 (some centres undefined)	-0.398	-0.467 (inactive)	0.395 (inactive)	-0.0355 (inactive)	-0.0391 (inactive)	-0.768 (inactive)	1.59 (inactive)	0.734 (inactive)	0.234	-0.411	-0.299 (inactive)	-0.321	-2.81	-1.22 (inactive)	-0.627 (inactive)	-0.234 (inactive)
O=C1C[C@@](C(=O)NC2CC2)(c2ccc([N+](=O)[O-])cc2)[C@@H](c2ccc(CO)cc2I)N1C1CCCCC1	0.0684	-0.466 (inactive)	-0.191 (inactive)	-0.716 (inactive)	0.512 (inactive)	-0.0222 (inactive)	0.149 (inactive)	-0.528 (inactive)	-0.538	0.123	0.0057 (inactive)	0.693	-1.28	-4.72 (inactive)	-0.254 (inactive)	-0.233 (inactive)
COc1cc2c(cc1O)C(C1CC1)N(Cc1sc3ccccc3c1Cl)CC2 (centres undefined)	-1.58	-18.3 (active)	-0.789 (inactive)	-0.931 (inactive)	-1.33 (inactive)	-22 (active)	0.531 (inactive)	-0.75 (inactive)	-1.42	-0.031	0.275 (inactive)	0.637	-1.23	-2.44 (inactive)	-0.147 (inactive)	0.302 (inactive)
C=CCN1C(=O)[C@@]2(Cc3ccccc31)N=C(c1ccc(OCCCO)cc1)O[C@H]2c1ccccc1	-0.0935	-2.94 (inactive)	-2.21 (inactive)	0.161 (inactive)	0.122 (inactive)	1.4 (inactive)	1.27 (inactive)	0.775 (inactive)	-2.81	-0.0009	0.619 (inactive)	0.801	-1.16	-4.35 (inactive)	-0.456 (inactive)	-0.416 (inactive)
CN1C(=O)C2C=CC(C(O)c3ccco3)N(Nc3ccccc3)C2C1=O (centres undefined)	-0.86	1.35 (inactive)	-0.944 (inactive)	1.24 (inactive)	1.41 (inactive)	1.61 (inactive)	-0.436 (inactive)	-0.0442 (inactive)	-0.328	0.42	-0.225 (inactive)	0.343	-0.142	-3.54 (inactive)	-0.221 (inactive)	-0.752 (inactive)
COc1ccc(C#Cc2ccc3c(c2)[C@]2(C(=O)N3)[C@H](c3ccccc3OCCO)N3[C@H](c4ccccc4)[C@H](c4ccccc4)OC(=O)[C@H]3[C@@H]2C(=O)Nc2nc3ccccc3s2)cc1	-0.927	1.35 (inactive)	-0.545 (inactive)	-30.7 (active)	2.77 (inactive)	2.93 (inactive)	0.0225 (inactive)	0.132 (inactive)	-1.76	0.0471	0.881 (inactive)	0.68	-1.9	2.72 (inactive)	0.165 (inactive)	0.265 (inactive)
C=CCNC(=O)[C@@H]1[C@H]2C(=O)O[C@H](c3ccccc3)[C@H](c3ccccc3)N2[C@H](c2ccc(O)cc2)[C@@]12C(=O)N(C(=O)OCCOC)c1ccc(C#CCNC(N)=O)cc12	-0.0359	0.0215 (inactive)	-0.0272 (inactive)	-1.74 (inactive)	0.318 (inactive)	-0.586 (inactive)	0.916 (inactive)	1.39 (inactive)	0.302	-0.17	0.963 (inactive)	0.787	0.251	-2.11 (inactive)	-0.26 (inactive)	-0.436 (inactive)
[N-]=[N+]=NCc1ccccc1[C@@H]1OC(c2ccc(OCCCO)cc2)=N[C@]1(Cc1ccccc1)C(=O)NCC(O)CO (some centres undefined)	0.597	-0.293 (inactive)	-0.869 (inactive)	-0.0408 (inactive)	1.35 (inactive)	-0.0888 (inactive)	-0.151 (inactive)	-0.465 (inactive)	-0.665	-0.0294	-0.275 (inactive)	-0.0063	-2.06	-2.01 (inactive)	-0.0268 (inactive)	0.117 (inactive)
CN1C(=O)C2C=CC(C(O)c3ccccc3)N(N(c3ccccc3)c3ccccc3)C2C1=O (centres undefined)	-0.112	0.833 (inactive)	-0.728 (inactive)	0.0002 (inactive)	0.226 (inactive)	0.579 (inactive)	-0.854 (inactive)	0.139 (inactive)	-0.323	0.259	-0.274 (inactive)	-0.0284	0.796	-1.72 (inactive)	0.812 (inactive)	0.606 (inactive)
COCC(=C=CC[C@@H](O)c1cccc(OCCO)c1)C[C@@H](O)c1ccccn1	0.353	-0.449 (inactive)	0.423 (inactive)	-1.61 (inactive)	-0.353 (inactive)	0.0156 (inactive)	0.947 (inactive)	0.604 (inactive)	0.973	0.0471	1.36 (inactive)	0.141	-1.2	-4.8 (inactive)	-1.08 (inactive)	-0.725 (inactive)
COC(=O)[C@@]1(Cc2ccccc2)[C@H]2c3cc(C(=O)N(C)C)n(Cc4ccsc4Br)c3C[C@H]2CN1C(=O)c1ccccc1	-1.77	1.92 (inactive)	-1.74 (inactive)	0.486 (inactive)	0.467 (inactive)	1.24 (inactive)	0.156 (inactive)	0.0523 (inactive)	-3.12	0.0496	0.274 (inactive)	0.116	-1.51	-4.23 (inactive)	0.567 (inactive)	0.0591 (inactive)
[N-]=[N+]=NCc1ccccc1C[C@]1(C(N)=O)COC(c2ccc(OCCCO)cc2)=N1	0.252	-1.66 (inactive)	0.424 (inactive)	-0.0854 (inactive)	0.466 (inactive)	-1.37 (inactive)	1.23 (inactive)	1.87 (inactive)	0.399	0.144	0.154 (inactive)	0.817	-0.486	-4.67 (inactive)	-0.913 (inactive)	-0.959 (inactive)
COc1cc2c(cc1OC)CN(C(=O)[C@@H]1[C@H]3C(=O)O[C@H](c4ccccc4)[C@H](c4ccccc4)N3[C@H](c3ccccc3OCCO)[C@@]13C(=O)Nc1ccc(C#CCCO)cc13)CC2	0.0986	1.28 (inactive)	-0.0469 (inactive)	0.379 (inactive)	2.35 (inactive)	1.98 (inactive)	0.158 (inactive)	0.793 (inactive)	0.43	0.271	2.75 (inactive)	0.827	-2.18	3.45 (inactive)	0.14 (inactive)	0.598 (inactive)
CC[C@@H]1C=C(C(=O)O)[C@H](c2ccc(Br)cc2)N1S(=O)(=O)c1ccc(C)cc1	-0.386	-0.14 (inactive)	-0.459 (inactive)	-0.412 (inactive)	-0.116 (inactive)	-0.716 (inactive)	-0.593 (inactive)	0.295 (inactive)	-1.51	0.157	0.693 (inactive)	0.159	-0.737	-3.11 (inactive)	-0.0321 (inactive)	0.0367 (inactive)
C=CCN1C(=O)[C@@]2(CC=C)N=C(c3ccc(OCCCO)cc3)O[C@H]2c2ccccc21	-0.492	-2.87 (inactive)	-3.88 (inactive)	-1.17 (inactive)	2.21 (inactive)	0.113 (inactive)	1.19 (inactive)	2.46 (inactive)	-3.54	0.0842	0.881 (inactive)	0.751	-1.99	-2.65 (inactive)	-0.772 (inactive)	-0.86 (inactive)
C=CCOC(=O)[C@@H]1[C@H]2C(=O)O[C@H](c3ccccc3)[C@H](c3ccccc3)N2[C@H](c2ccc(OCCOC(=O)[C@H]3C[C@H]4C(=O)N5CCC[C@H]5C(=O)N4[C@H]3c3ccc(O)cc3)cc2)[C@@]12C(=O)Nc1ccc(I)cc12	-0.91	0.148 (inactive)	0.119 (inactive)	1.01 (inactive)	3.16 (inactive)	1.27 (inactive)	0.0092 (inactive)	-0.743 (inactive)	-0.432	-0.02	1.93 (inactive)	0.833	-1.56	1.53 (inactive)	-0.0415 (inactive)	0.0454 (inactive)
C=CCOC(=O)[C@H]1[C@@H]2C(=O)O[C@@H](c3ccccc3)[C@@H](c3ccccc3)N2[C@@H](c2ccc(OCCOC(=O)[C@@H]3C[C@@H]4C(=O)N[C@@H](CCCCNC(C)=O)C(=O)N4[C@@H]3c3ccc(O)cc3)cc2)[C@]12C(=O)Nc1ccccc12	-0.707	0.857 (inactive)	-0.0524 (inactive)	0.0572 (inactive)	1.83 (inactive)	1.74 (inactive)	-0.605 (inactive)	-1.35 (inactive)	-0.407	-0.0018	2.75 (inactive)	0.818	-1.8	-1.89 (inactive)	-0.731 (inactive)	0.21 (inactive)
CN(C)C(=O)[C@@]1(CCS(=O)(=O)c2ccccc2)COC(c2ccc(OCCCO)cc2)=N1	-0.837	1.14 (inactive)	-2.38 (inactive)	0.989 (inactive)	1.03 (inactive)	1.08 (inactive)	0.73 (inactive)	0.56 (inactive)	-2.08	-0.0502	0.551 (inactive)	0.299	-0.697	-5.72 (inactive)	-0.0692 (inactive)	-0.023 (inactive)
CCOC(=O)C1=CC[C@@H](c2ccccc2)N(S(=O)(=O)c2ccc(C)cc2)[C@H]1c1ccccc1C	1.81	0.786 (inactive)	0.336 (inactive)	-0.494 (inactive)	-0.377 (inactive)	-0.59 (inactive)	-0.502 (inactive)	0.3 (inactive)	0.686	-0.0239	-0.164 (inactive)	0.291	-1.71	-0.813 (inactive)	0.023 (inactive)	0.112 (inactive)
